The list shows a part of the results. Unmarked numbers belong to inactive results. Calls of active or inactive are those of the source. Rule as the data show it: active = activation above about 18%; inactive = the rest.

This assay can be described thus: OPRM1-OPRD1 heterodimerization promoters, counter-screen for HTR5A agonist project, cell-based, luminescence (AID 504913). The settings on record: U2OS counter-screen cells, complementation luminescence, 3 h; at 9.3 µM; hits give high values. For orientation: The purpose of a counterscreen is to sort out artefacts and off-target activity.

With `Cc1c(C(=O)OCC(=O)N2CCCC2=O)oc2ccccc12`, the activation was 1.27%.

For the molecule `COc1ccc(C(=O)O/N=C(\N)Cc2ccc(Cl)cc2Cl)cc1OC`, the activation was 9.9%.

Regarding `Cc1cccc2sc(N(CCCN(C)C)C(=O)CCS(=O)(=O)c3ccccc3)nc12`, the activation was 0.46%.

Regarding `COc1ccc(/C=C(\C#N)c2c[nH]c3ccccc23)cc1`, the activation is 6.75%.

For the molecule `CN1c2ccc(C=O)c3c(C=O)ccc(c23)N(C)C1(C)C`, the activation is 107% (active).

Turning to `CCOC(=O)c1cnc2sccn2c1=O`, the activation is 1.07%.

Turning to `COC(=O)c1cc(S(=O)(=O)N2CCN(c3cc(C)ccc3C)CC2)c[nH]1`, the activation is 0.96%.

`c1cc(-c2nn[nH]n2)ccc1CN1CCCCC1`: the activation is 0.2%.

For the molecule `Cc1oc2c(F)c(F)c(F)c(F)c2c1S(=O)(=O)Nc1cccc(C(F)(F)F)c1`, the activation was -0.99%.

As for `O=C(CC1Nc2ccccc2NC1=O)Nc1ccccc1` (centres undefined), the activation is 2.23%.

Turning to `COc1ccc2[nH]cc(CCN3C(=O)c4ccc(C(=O)O)cc4C3=O)c2c1`, the activation was 1.66%.

With `CCCOc1ccc(C(=O)C(CCC(CNCC)C(=O)c2ccc(OCCC)cc2)CNCC)cc1` (centres undefined), the activation was -0.5%.

For the molecule `C/C(=N\NC(=O)CNc1cccc2ccccc12)c1ccc(Br)s1`, the activation is -1.65%.

For `Cc1c(C(=O)OCC(=O)N(CCC#N)c2ccccc2)oc2c1ccc1ccccc12`, the activation was 1.04%.

Consider `COc1cccc(/C=N/NC(=O)c2[nH]nc3c2CCc2ccccc2-3)c1O`, for which the activation was -4.02%.

As for `CC1CCN(S(=O)(=O)c2nnc(NC(=O)COc3ccccc3F)s2)CC1`, the activation was 3.72%.

Take `Cc1ccccc1CN1CCN(CC(=O)NCc2ccccn2)C1=O`: the activation is 0.64%.

Consider `Cc1ccc(CCC(=O)Nc2ncc(Cc3cc(Cl)ccc3Cl)s2)o1`, for which the activation is 32.2% (active).

As to `O=C(OC12CC3CC(CC(C3)C1)C2)c1ccc(NCc2cc(O)ccc2O)cc1`, the activation was 8.31%.

For `Cc1ccc(-c2csc(SCC(=O)Nc3cc(C)on3)n2)cc1`, the activation is 0.69%.

For `CC(=O)c1c(C)[nH]c(C(=O)OCC(=O)Nc2c(C)cccc2C)c1C`, the activation was 1.59%.

Take `COc1c(Cl)cc(C(=O)Nc2ccc(Cl)cn2)cc1Cl`: the activation was 9.05%.

For `Cc1ccc(C(=O)N/C(=C/c2ccco2)C(=O)NCCc2c[nH]c3ccccc23)cc1C`, the activation is 0.35%.

With `CC(=O)N1CCN(c2ccccc2NC(=S)NC(=O)c2cc3ccccc3o2)CC1`, the activation is 0.56%.
